# Compound activity deposited in PubChem by several laboratories.
# The list is not random: actives were taken first. Their share in the collection is about 1.8%.
# GC-A act: GC-A (human) enzyme activation. P16066. HEK293 GC-A cells, cGMP TR-FRET, EC30 ANP; 0% at EC30 ANP, 100% saturating ANP. activation, % at 10 µM. 370,000 compounds, 0.14% hits; in the data active = activation above about 40%
# GC-B act: GC-B (human) receptor activation | HEK293-GC-B cells, CNP EC30, cGMP TR-FRET; 0% at EC30 CNP, 100% saturating CNP | AID 1920062 | 370,000 compounds, 0.11% hits | P20594 | activation, % at 10 µM;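 active = activation at 10 µM reaching about 35% in either raw or pattern-adjusted values, limit read from the data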
# Exocytosis inh: blocks lytic granule exocytosis; 360,000 compounds, 0.66% hits; TALL-104 LAMP-1 surface exposure, flow cytometry; cells stimulated with thapsigargin and PMA; inhibition, % at 10 µM;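 active = inhibition above about 55%, limit read from the data; inconclusive = no clear call, values can overlap the other calls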
# Myeloid diff 2: compounds promoting myeloid differentiation | AID 624256 | ER-HoxA9 myeloid progenitors, lysozyme-GFP differentiation, flow cytometry | 360,000 compounds, 1% hits | calls only at 10 µM;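 active = normalized GFP-positive differentiation at or above the plate's own cutoff, the solvent-only control mean plus 3 SD; inconclusive = no clear call, values can overlap the other calls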;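 note: cells exposed to compound for four days before flow analysis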
# Myeloid diff: myeloid differentiation induction. shares compounds with Myeloid diff 2. ER-HoxA9 myeloid progenitors, GFP/Mac1 double-positive flow. calls only. 2,300 compounds, 2% hits;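 active = share of green or green-and-red cells above 9 and 9% in run 1 or 4 and 3% in run 2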
# GFP autofluor: counter-screen for myeloid differentiation promoters: compound fluorescence; shares compounds with Myeloid diff 2; ER-HoxA9 myeloid progenitors, no estrogen, GFP autofluorescence flow cytometry; vehicle wells 0%, positive control 100%; fluorescence response, % (test concentration not listed); 2,300 compounds, 7.4% hits; AID 651707;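 active = over 5% cells positive for green fluorescent reporter, or over 2% positive for both it and APC stain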;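 note: range taken on the double positive population between DMSO and positive control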
# Starred values were filed as active, the others as inactive; i = inactive; u = inconclusive; x = no result shown; + = active, no number.
SMILES,GC-A act,GC-B act,Exocytosis inh,Myeloid diff 2,Myeloid diff,GFP autofluor
COCCCN1C(=O)[C@H](CC(=O)NCc2ccc(OC)c(OC)c2)[C@]2(C(=O)OC)CCCCC=C12,5,-12,x,x,x,x
O=C1COc2ccc(C(=O)NCc3ccco3)cc2N1,4,-3,3,i,i,0
Cc1cc(NC(=S)N(CCN2CCCCC2)Cc2ccco2)ccc1Cl,-1,-2,4,i,x,x
CCN(CC)S(=O)(=O)c1ccc(-c2csc(C)n2)cc1,3,-6,-5,i,x,x
O=C(Cc1ccccc1)N/N=C/c1cc(Br)c(Br)o1,6,2,-2,i,i,1
O=C(NCCN1CCc2ccccc2C1)C1CCN(S(=O)(=O)N2CCC3(CC2)OCCO3)CC1,3,-1,-2,i,x,x
COCC1OC(OC(C)C(O)c2cnc3nc(N)[nH]c(=O)c3n2)C(O)C(OC)C1O (stereo not given),4,2,10,i,x,x
CC(=O)c1c(N2CCOCC2)nc(=S)n(-c2ccc([N+](=O)[O-])cc2)c1C,0,0,0,i,i,1
Cc1ccc(S(=O)(=O)N2CCCCC2CCNC(=O)C(=O)NCc2cccnc2)cc1 (stereo not given),0,0,4,+,i,0
COc1ccc(C(=O)C[n+]2ccc(N(C)C)cc2)cc1,-2,0,-2,i,i,0
C[C@H](N)C(=O)N1CCC(C(=O)N[C@@H](Cc2ccccc2)C(=O)Nc2ccc(F)cc2)CC1,3,8,5,i,i,0
Cc1cccc2sc(N(CCN(C)C)C(=O)/C=C/c3cccs3)nc12,-9,-12,-12,i,x,x
C[C@H](CO)N1C[C@H](C)[C@@H](CN(C)S(=O)(=O)c2ccc(F)cc2)Oc2ccc(NC(=O)C3CCCCC3)cc2C1=O,1,1,-3,i,i,0
CSc1nc(N)c2c(C)c(C)sc2n1,-4,-1,3,i,i,0
CCOc1ccc(CCN2C(=S)N([C@@H](CC(C)C)CN3CCC[C@@H]3CN3C(=S)NC[C@@H]3Cc3ccccc3)C[C@@H]2Cc2ccc(O)cc2)cc1,2,1,17,i,x,x
COc1ccccc1NC(=O)CSc1nnnn1-c1ccc2c(c1)OCO2,5,-5,0,i,i,0
Cc1ccc(C)c(/C(O)=C2\C(=O)C(=O)N(CCCn3ccnc3)C2c2ccncc2)c1 (stereo not given),4,3,-3,+,i,0
Cc1nnc(Cc2ccccc2)c2n[nH]c(C)c12,22,19,-1,i,x,x
S=C(c1cn(Cc2ccc(Br)cc2)c2ccccc12)N1CCOCC1,2,3,17,i,i,0
CCOc1ccc(CN(C)CC(=O)Nc2cccc3ccccc23)cc1OC,-4,-4,1,i,i,0
Cc1cc(C)c(S(C)(=O)=O)c(=O)[nH]1,-5,3,5,i,x,x
COc1ccc2nc(-c3ccc(CN4CCC5(CC4)CNc4ccccc45)cc3)c(-c3ccccc3)nc2c1,2,9,x,x,x,x
O=C(c1cnn2c(C(F)(F)F)cc(-c3ccccc3)nc12)N1CCCc2ccccc21,-5,-7,3,i,x,x
CC(=O)Nc1ccc(NC(=O)C(C)O/N=C/c2cccc([N+](=O)[O-])c2)cc1 (stereo not given),1,-3,-1,i,i,0
COC(=O)[C@]12CCCCC=C1N(Cc1ccc(OC)cc1)C(=O)[C@@H]2CC(=O)NCc1ccc(C)o1,2,1,x,x,x,x
COc1ccc(NC(=O)/C(=C\c2ccco2)NC(=O)c2ccco2)cc1,1,1,-6,i,i,0
CCn1c2ccccc2c2cc(C=Nn3c(-c4ccccn4)n[nH]c3=S)ccc21,4,9,x,x,x,x
CCOC(=O)CNC(=O)Cn1cnc2sc(C)c(S(=O)(=O)N3CCOCC3)c2c1=O,6,2,-3,i,x,x
CCOC(=O)c1c(C)oc2ccc(NS(=O)(=O)c3cccs3)cc12,1,7,2,x,i,0
